# Test results: PMC4081100, “A DNA-binding-site landscape and regulatory network analysis for NAC transcription factors in Arabidopsis thaliana”
# Tests used:
# Assay in all cases: universal protein binding microarray (PBM); transcription factors of Arabidopsis thaliana; high values mean tight binding
# Settings in all cases: protein: recombinant; tags: GST; chain copies: 2; dsDNA, one strand shown
# GST-ANAC092(1-176) = molecular target: T1, GST-ANAC092(1-176) (Arabidopsis thaliana, UniProt Q9FKA0 1-176)
# T1 sequence: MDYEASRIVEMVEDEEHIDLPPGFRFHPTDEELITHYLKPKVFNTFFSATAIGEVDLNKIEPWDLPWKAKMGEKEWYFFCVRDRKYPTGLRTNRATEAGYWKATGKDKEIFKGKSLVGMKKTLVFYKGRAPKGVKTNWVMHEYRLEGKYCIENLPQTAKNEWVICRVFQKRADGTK
# Procedure, shortened: (§1)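 Binding is expressed as the normalised enrichment score (E-score). Proteins carrying a GST tag, whether NAC-domain, full-length or DNA-binding-domain forms, were induced in cells, and zinc acetate was added for zinc-finger proteins. After purification on glutathione–Sepharose 4B and quantification by A280 or anti-GST western blot, each was applied in duplicate at 200 to 500 nM final to custom all-10-mer Agilent 4 × 180K arrays made double-stranded by primer extension. Gapped and ungapped 8-mers were scored.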
# GST-NTL6(1-168) = GST-NTL6(1-168) (Arabidopsis thaliana, UniProt Q9SCK6 1-168)
# Sequence of GST-NTL6(1-168) (Q9SCK6 1-168): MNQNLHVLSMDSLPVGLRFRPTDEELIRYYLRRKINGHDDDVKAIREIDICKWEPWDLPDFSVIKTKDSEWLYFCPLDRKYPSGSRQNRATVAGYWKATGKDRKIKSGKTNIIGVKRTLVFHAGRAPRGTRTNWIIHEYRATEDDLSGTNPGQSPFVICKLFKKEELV
# Procedure, shortened: as §1
# GST-ANAC019 NAC domain = molecular target: T2, GST-ANAC019 NAC domain (Arabidopsis thaliana, UniProt Q9C932 14-162)
# T2 sequence: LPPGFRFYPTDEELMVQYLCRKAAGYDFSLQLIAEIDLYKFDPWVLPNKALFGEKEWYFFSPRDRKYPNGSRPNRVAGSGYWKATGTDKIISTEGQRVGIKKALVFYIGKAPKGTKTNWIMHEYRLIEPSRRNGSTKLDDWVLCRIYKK
# Procedure, shortened: as §1
# GST-ANAC055(1-171) = molecular target: T3, GST-ANAC055(1-171) (Arabidopsis thaliana, UniProt Q9LDY8 1-171)
# T3 sequence: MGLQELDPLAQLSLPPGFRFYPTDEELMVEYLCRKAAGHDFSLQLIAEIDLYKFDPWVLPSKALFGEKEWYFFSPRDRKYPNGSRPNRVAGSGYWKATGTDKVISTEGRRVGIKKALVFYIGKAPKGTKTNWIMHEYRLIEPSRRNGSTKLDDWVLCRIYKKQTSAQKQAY
# Procedure, shortened: as §1
# GST-ATAF1 NAC domain = molecular target: T4, GST-ATAF1 NAC domain (Arabidopsis thaliana, UniProt Q39013 7-158)
# T4 sequence: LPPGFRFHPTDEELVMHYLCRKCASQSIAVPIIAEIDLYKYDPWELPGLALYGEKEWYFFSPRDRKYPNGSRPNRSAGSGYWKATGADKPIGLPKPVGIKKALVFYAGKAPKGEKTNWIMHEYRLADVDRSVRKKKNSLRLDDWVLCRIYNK
# Procedure, shortened: as §1
# [1] = molecular target: T5, GST-ANAC092(1-285) full length (Arabidopsis thaliana, UniProt Q9FKA0 1-285)
# T5 sequence: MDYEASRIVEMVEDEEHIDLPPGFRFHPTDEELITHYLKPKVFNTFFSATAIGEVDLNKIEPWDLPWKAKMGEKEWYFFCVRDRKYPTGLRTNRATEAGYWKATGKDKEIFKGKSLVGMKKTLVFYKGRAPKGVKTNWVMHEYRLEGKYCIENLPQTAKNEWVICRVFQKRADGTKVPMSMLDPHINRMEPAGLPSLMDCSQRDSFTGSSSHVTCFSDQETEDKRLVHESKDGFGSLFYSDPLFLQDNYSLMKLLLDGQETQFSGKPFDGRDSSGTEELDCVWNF
# Procedure, shortened: as §1
# GST-NAP(1-166) = molecular target: T6, GST-NAP(1-166) (Arabidopsis thaliana, UniProt O49255 1-166)
# T6 sequence: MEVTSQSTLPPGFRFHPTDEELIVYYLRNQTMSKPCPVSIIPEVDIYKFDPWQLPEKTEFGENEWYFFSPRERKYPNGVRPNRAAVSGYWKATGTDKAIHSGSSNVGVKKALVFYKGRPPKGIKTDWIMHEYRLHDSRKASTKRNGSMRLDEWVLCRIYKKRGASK
# Procedure, shortened: as §1
# GST-NST2(1-184) = molecular target: T7, GST-NST2(1-184) (Arabidopsis thaliana, UniProt Q9M274 1-184)
# T7 sequence: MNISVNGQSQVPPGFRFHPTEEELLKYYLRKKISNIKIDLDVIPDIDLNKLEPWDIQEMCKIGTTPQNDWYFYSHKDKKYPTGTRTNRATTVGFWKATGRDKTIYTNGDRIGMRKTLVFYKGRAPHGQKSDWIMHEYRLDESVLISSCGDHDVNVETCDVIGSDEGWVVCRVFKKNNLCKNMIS
# Procedure, shortened: as §1
# GST-NTL8 NAC domain = molecular target: T8, GST-NTL8 NAC domain (Arabidopsis thaliana, UniProt Q9XIN7 14-156)
# T8 sequence: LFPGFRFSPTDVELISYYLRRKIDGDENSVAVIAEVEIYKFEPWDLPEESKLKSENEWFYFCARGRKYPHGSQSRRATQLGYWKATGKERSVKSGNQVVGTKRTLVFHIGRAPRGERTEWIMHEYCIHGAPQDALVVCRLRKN
# Procedure, shortened: as §1
# GST-SND1(1-203) = molecular target: T9, GST-SND1(1-203) (Arabidopsis thaliana, UniProt Q9LPI7 1-203)
# T9 sequence: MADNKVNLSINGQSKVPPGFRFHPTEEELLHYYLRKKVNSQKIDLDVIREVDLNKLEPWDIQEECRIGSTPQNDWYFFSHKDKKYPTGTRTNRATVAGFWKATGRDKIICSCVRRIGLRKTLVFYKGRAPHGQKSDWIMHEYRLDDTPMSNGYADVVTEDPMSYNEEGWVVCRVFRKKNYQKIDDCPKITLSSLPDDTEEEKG
# Procedure, shortened: as §1
# GST-VND3 NAC domain = molecular target: T10, GST-VND3 NAC domain (Arabidopsis thaliana, UniProt Q9FH59 12-162)
# T10 sequence: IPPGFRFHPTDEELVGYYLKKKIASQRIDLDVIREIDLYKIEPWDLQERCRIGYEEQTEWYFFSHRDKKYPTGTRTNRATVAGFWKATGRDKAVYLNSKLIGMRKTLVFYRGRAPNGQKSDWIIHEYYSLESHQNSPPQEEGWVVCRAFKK
# Procedure, shortened: as §1
# GST-VND7 NAC domain = molecular target: T11, GST-VND7 NAC domain (Arabidopsis thaliana, UniProt Q9C8W9 9-158)
# T11 sequence: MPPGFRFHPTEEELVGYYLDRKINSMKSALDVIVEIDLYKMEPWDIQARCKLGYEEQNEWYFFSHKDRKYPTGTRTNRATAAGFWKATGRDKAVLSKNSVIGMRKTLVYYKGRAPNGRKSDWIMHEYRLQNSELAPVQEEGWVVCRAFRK
# Procedure, shortened: as §1
Sequence,binding signal (GST-ANAC092(1-176)) [E-score],binding signal (GST-NTL6(1-168)) [E-score],binding signal (GST-ANAC019 NAC domain) [E-score],binding signal (GST-ANAC055(1-171)) [E-score],binding signal (GST-ATAF1 NAC domain) [E-score],binding signal [1] [E-score],binding signal (GST-NAP(1-166)) [E-score],binding signal (GST-NST2(1-184)) [E-score],binding signal (GST-NTL8 NAC domain) [E-score],binding signal (GST-SND1(1-203)) [E-score],binding signal (GST-VND3 NAC domain) [E-score],binding signal (GST-VND7 NAC domain) [E-score]
CTTACGCA,0.359,0.0871,0.265,0.199,0.187,0.389,0.243,0.278,0.111,0.429,0.255,0.295
GCGTAAAA,0.261,0.0562,0.15,0.087,0.185,0.247,0.0952,0.239,0.107,0.407,0.197,0.174
AACGTAAC,0.335,0.15,0.15,0.212,0.253,0.37,0.315,0.324,0.143,0.419,0.278,0.269
GTAAGAAA,0.296,0.422,0.224,0.206,0.311,0.332,0.101,0.289,0.214,0.303,0.16,0.19
CACGAAAC,0.425,0.112,0.358,0.343,0.261,0.452,0.208,0.224,0.137,0.177,0.326,0.246
ACGTAAGC,0.42,0.133,0.453,0.406,0.352,0.449,0.428,0.298,0.205,0.368,0.437,0.431
TACGCAAA,0.469,0.104,0.385,0.315,0.323,0.469,0.355,0.393,0.0978,0.473,0.405,0.334
TAAGCAAA,0.201,0.431,0.113,0.208,0.202,0.308,0.103,0.291,0.241,0.409,0.248,0.252
ACGCAAGT,0.424,0.121,0.277,0.295,0.295,0.444,0.356,0.291,0.0671,0.406,0.375,0.366
ACGTTTTC,0.382,0.196,0.248,0.304,0.336,0.401,0.29,0.32,0.225,0.322,0.303,0.327
ACGGAAAC,0.325,0.205,0.412,0.388,0.209,0.345,0.305,0.242,0.243,0.191,0.349,0.361
GAAGGAAC,0.189,0.445,0.172,0.172,0.0557,0.204,0.148,0.249,0.45,0.337,0.114,0.181
GTTTCGTA,0.375,0.0501,0.0919,0.15,0.173,0.405,0.185,0.163,0.0561,0.318,0.293,0.124
TTACTCAA,0.345,0.078,0.0697,0.0741,0.223,0.359,0.0501,0.247,0.0629,0.445,0.165,0.126
AAGGAAAT,0.191,0.384,0.147,0.0899,0.122,0.163,0.06,0.15,0.466,0.258,0.144,0.0723
CACGGCAA,0.457,0.0683,0.471,0.44,0.364,0.456,0.36,0.256,0.0895,0.123,0.456,0.444
ACGTTTCC,0.411,0.141,0.312,0.343,0.327,0.432,0.354,0.255,0.439,0.381,0.347,0.359
ACGTAACC,0.442,0.149,0.389,0.412,0.389,0.463,0.43,0.338,0.328,0.392,0.409,0.414
GTTTCTTA,0.226,0.435,0.141,0.185,0.257,0.313,–,0.311,0.28,0.33,0.16,0.0761
CAAGCAAG,0.369,0.235,0.163,0.0997,0.0612,0.419,–,0.265,0.111,0.395,0.0934,0.14
GTTGAGTA,0.305,0.152,0.0635,0.0864,0.139,0.386,–,0.279,–,0.419,0.0828,0.108
GTTCCTTA,0.136,0.458,0.141,0.0564,0.151,0.237,0.117,0.139,0.329,0.376,0.249,0.147
GAAGTAAA,0.214,0.409,0.0501,0.107,0.211,0.305,–,0.224,0.222,0.329,0.179,0.18
ATGACGTA,0.443,0.0683,0.372,0.346,0.374,0.437,0.404,0.317,0.098,0.446,0.437,0.386
AGGGAAAA,0.22,0.201,0.131,0.111,0.187,0.0865,0.117,–,0.416,0.115,0.0874,0.192
AGTAAGTA,0.145,0.415,0.133,0.199,0.14,0.184,–,0.218,–,0.137,0.275,0.083
ACGTTACT,0.435,0.0863,0.287,0.155,0.282,0.439,0.249,0.268,0.233,0.434,0.259,0.326
